Laboratory results published in PubChem BioAssay (NCATS).
Records with an inconclusive call do not appear. Entries that show only a call come without a potency. Calls of active or inactive are those of the source. Calls follow the shape of the dose curve; as a rule, active = well fitted curve in the direction sought with a large enough effect; inconclusive = small, poorly fitted or top-dose-only effect, or another doubt; inactive = no such curve, though single readings can be large; an effect the other way counts as inactive or inconclusive.

Experiments:
[1] = molecular target: Aldehyde dehydrogenase, mitochondrial (Homo sapiens) (UniProt P05091); assay: qHTS for Inhibitors of the Aldehyde Dehydrogenase Family (ALDH2) Primary screen (AID 2061308); details: ALDH2 enzyme inhibition qHTS, 1536-well; series mostly up to 56 µM; also: nearly all actives have a fitted effect of over 55% in size
[2] = molecular target: Retinaldehyde dehydrogenase 3 (Homo sapiens) (UniProt P47895); assay: qHTS for Inhibitors of the Aldehyde Dehydrogenase Family (ALDH1A3) Primary screen (AID 2061315); details: ALDH inhibition qHTS; series mostly up to 56 µM

Compound | Potency [1] | Potency [2]
NS(=O)(=O)c1ccc(Cc2c(-c3cccc(-c4ccccc4)c3)nn(-c3nc(C(=O)O)cs3)c2C2CC2)cc1 | inactive | inactive
CC(=O)c1ccc(N2CCN(S(=O)(=O)c3ccc(N4CCCC4=O)cc3)CC2)cc1 | inactive | inactive
C/C=C1\[C@H](O[C@@H]2O[C@H](CO)[C@@H](O)[C@H](O)[C@H]2O)OC=C(C(=O)OCCc2ccc(O)cc2)[C@H]1CC(=O)OCCc1ccc(O)cc1 | inactive | inactive
CC(C)N1CCc2c(sc(NC(=O)C(F)F)c2-c2nc3ccccc3s2)C1 | inactive | inactive
Cc1cc(C)nc(NC(=S)N2CCN(c3nnc(C(F)(F)F)s3)CC2)c1 | inactive | inactive
COc1cc(O)c(C(CC(=O)N2CCCCC2)c2ccc3c(c2)OCO3)c(OC)c1 (stereo not drawn) | inactive | inactive
Cc1ccc(OCCn2c(CCNC(=O)OC(C)(C)C)nc3ccccc32)cc1 | inactive | inactive
CCN1CCN(C(=O)CCN(CC(C)C)c2nc(-c3cccs3)nc3ccccc23)CC1 | inactive | inactive
CN1CCN(Nc2nn3c(=O)c4ccccc4nc3s2)CC1 | inactive | inactive
Cc1cc(CNc2ncnc3ccc(-c4ccc5c(c4)OCO5)cc23)c(C)o1 | inactive | inactive
COc1ccc(C2c3c(ncn(Cc4ccccc4)c3=N)Oc3ccc4ccccc4c32)cc1OC (stereo not drawn) | inactive | inactive
Cc1nc(CCN(C)c2ncnc3ccc(-c4ccc5c(c4)OCO5)cc23)cs1 | inactive | inactive
COc1ccc(C2=Nn3c(nnc3-c3ccccc3OC)SC2)cc1O[C@H]1CCOC1 | inactive | inactive
O=[S+]([O-])(c1c(F)cccc1F)N1CCN([S+](=O)([O-])c2cccc3nonc23)CC1 | inactive | inactive
OCC#CCSc1nnc(-c2cccc3ccccc23)o1 | inactive | inactive
Cc1cc(C)nc(NC(=S)N2CCN(c3ccc(Cl)c(C(F)(F)F)c3)CC2)c1 | inactive | inactive
COc1ccccc1S(=O)(=O)Nc1ccc2c(c1)CN(C)C(=O)N2 | inactive | inactive
Cc1cc(C)n2ncc(C(=O)Nc3ccc(Br)cc3)c2n1 | inactive | inactive
O=S(=O)(c1ccc2c(c1)OCCO2)C1CCC(O)CC1 (stereo not drawn) | inactive | inactive
O=C(Nc1cc(C(F)(F)F)cc(C(F)(F)F)c1)Nc1nnc(-c2ccncc2)s1 | inactive | inactive
O=C(OCC#CCSc1nnc(-c2cccc3ccccc23)o1)c1ccc(Cl)c(C(F)(F)F)c1 | inactive | inactive

Compound | Potency [1] | Potency [2]
Cc1cc(C)nc(NC(=S)N2CCN(Cc3cccc4ccccc34)CC2)c1 | inactive | inactive
CNC(=O)c1ccc(-c2cnc3cnc(C(=O)N(C)c4ccc(Cl)cc4)cn23)cc1 | inactive | inactive
O=S1(=O)N=C(N2CCOCC2)c2ccccc21 | inactive | inactive
CN(C)c1ccc(CNc2nc(-c3ccccc3C(F)(F)F)nc3ccccc23)cc1 | inactive | inactive
COc1cc(-c2no[n+]([O-])c2C#N)cc(OC)c1OC | inactive | inactive
CC(O)c1cc2c(s1)c1cnn(Cc3ccccc3F)c(=O)c1n2C (stereo not drawn) | inactive | inactive
Cc1ccc(NS(=O)(=O)c2cccc(Cl)c2)cc1C | inactive | inactive
Fc1cc(Nc2nc(-c3ccncc3)nc3ccccc23)ccc1-c1ccc(F)c(F)c1F | inactive | inactive
COc1cccc(-c2csc3ncnc(Sc4nnnn4C)c23)c1 | inactive | inactive
Cn1cnc(S(=O)(=O)Nc2cnccc2C(=O)Nc2nc(-c3ccccc3)cs2)c1 | inactive | inactive
NC1(C(=O)NC(CCO)c2ccc(Cl)cc2)CCN(c2ncnc3[nH]ccc23)CC1 (stereo not drawn) | inactive | inactive
Cc1c([S+](=O)([O-])N2CCN([S+](=O)([O-])c3c(F)cccc3F)CC2)sc2ccc(Cl)cc12 | inactive | inactive
Cc1cc(NS(=O)(=O)C2CCN(C(=O)Cc3ccc(Cl)c(Cl)c3)CC2)no1 | inactive | inactive
Cc1ccc(OCCn2c(CCNC(=O)Cc3ccccc3F)nc3ccccc32)cc1 | inactive | inactive
CN(C)CCCN1CCCN(C(=O)c2cccc(-c3cc(O)c4ncccc4c3)c2)C1 | inactive | inactive
Oc1cc(Nc2ccncc2)cc2cccnc12 | inactive | inactive
COc1cc(Cn2ncc3c4sc(C)cc4n(C)c3c2=O)cc(OC)c1 | inactive | inactive
CCOc1ccc(CCNC(=O)c2cc3ccccc3n2C)cc1OCC | inactive | inactive
CCCCN(C)C(=O)Cn1nc(-c2ccc(C(C)(C)C)cc2)ccc1=O | inactive | inactive
CCC1CCCN(C(=O)CC(c2ccc3c(c2)OCO3)c2c(O)cc(OC)cc2OC)C1 (stereo not drawn) | inactive | inactive
O=C(Nc1ccc(S(=O)(=O)Nc2nccs2)cc1)c1cccc2ccccc12 | inactive | inactive

Compound | Potency [1] | Potency [2]
O=C(Cc1ccc(Cl)c(Cl)c1)Nc1ccc([S+](=O)([O-])Nc2ccc([N+](=O)[O-])cc2)cc1 | inactive | inactive
Cc1ccc(OCCn2c(CCNC(=O)c3cccc4cc[nH]c34)nc3ccccc32)cc1 | inactive | inactive
COc1ccccc1CNC(=O)Nc1nnc(-c2ccncc2)s1 | inactive | inactive
CC1(C)CC(C(=O)Nc2ccc([S+](=O)([O-])Nc3nccs3)cc2)C1 | inactive | inactive
O=C(CCc1ccccc1)Nc1ccc(S(=O)(=O)Nc2nccs2)cc1 | inactive | inactive
Cc1cc(C2N=C(Nc3nc4ccccc4o3)NC3=C2C(=O)CCC3)n[nH]1 (stereo not drawn) | inactive | inactive
Cc1c(P(=S)(c2ccccc2)c2ccccc2)[n+]2ccccc2n1Cc1ccccc1 | inactive | inactive
CCN1CCCC1Cn1c(-c2ccccc2)nc2c(NCc3ccccc3)nc(C)nc21 (stereo not drawn) | inactive | inactive
COC(=O)[C@H](O)[C@H]1C(C)(C)[C@H](OC(C)=O)[C@@]2(O)C(=O)[C@]1(C)C1CC[C@]3(C)C(CC(=O)O[C@H]3c3ccoc3)[C@]13O[C@@H]32 (stereo partly drawn) | inactive | inactive
COc1c/c(=C2\C=c3ccccc3=N2)[nH]/c1=C\c1[nH]c(C)cc1C | inactive | inactive
O=C(CNC(=O)c1ccc(Cl)cc1)OC(C(=O)Nc1cc(C(F)(F)F)ccc1Cl)c1ccccc1 (stereo not drawn) | inactive | inactive
CCOC(=O)CC(=O)Nc1ncnc2c1C(c1ccccc1)c1c(ccc3ccccc13)O2 (stereo not drawn) | inactive | inactive
CC(C)c1ccc(NC(=O)c2cccs2)c(-c2nc3ccccc3[nH]c2=O)c1 | inactive | inactive
CC(=O)c1ccc(N2CCN(S(=O)(=O)c3ccc4[nH]c(=O)oc4c3)CC2)cc1 | inactive | inactive
Cn1c2cc(C#N)sc2c2cnn(Cc3ccccc3F)c(=O)c21 | inactive | inactive
O=C(NCCc1nc2ccccc2n1CCOc1ccccc1F)C1CCCCC1 | inactive | inactive
C=CCNc1oc(-c2cccc3ccccc23)nc1C#N | inactive | inactive
O=S(=O)(Nc1nccs1)c1ccc(NCc2cccc(Cl)c2Cl)cc1 | inactive | inactive
CCn1cnc2c(Nc3ccc(CCC(=O)N=C(N)N)cc3)nc(C#N)nc21 | inactive | inactive
CCOC(=O)C1CCN(C(=O)C(C)(C)NC(=O)Nc2ccc(F)c(F)c2)CC1 | inactive | inactive
Cc1cc2c(s1)c1cnn(Cc3c(F)c(F)c(C(F)(F)F)c(F)c3F)c(=O)c1n2C | inactive | inactive

Compound | Potency [1] | Potency [2]
COc1ccc(C2c3c(n(CCc4ccccc4)cnc3=N)Oc3ccc4ccccc4c32)cc1OC (stereo not drawn) | inactive | inactive
Cc1ccc(N[S+](=O)([O-])c2cc3c(cc2Cl)CCC(=O)N3)cc1Br | inactive | inactive
Oc1cccc2c(-c3nn[nH]n3)ccnc12 | inactive | inactive
Cc1ccc(S(=O)(=O)Nc2cc(F)c(F)cc2C(=O)Nc2nc(-c3ccccc3)cs2)cc1 | inactive | inactive
COc1ccc(-c2nnc3n2N=C(c2c(OC)cccc2OC)CS3)cc1OC | inactive | inactive
O=C(Cc1ccccc1)NC(c1ccco1)c1cc(Cl)c2cccnc2c1O (stereo not drawn) | inactive | inactive
CC1=C(C(=O)Nc2ccon2)C(c2ccccc2Br)N=C(Nc2nc3ccccc3o2)N1 (stereo not drawn) | inactive | inactive
C/C=C1\[C@H](O[C@@H]2O[C@H](CO)[C@@H](O)[C@H](O)[C@H]2O)OC=C2C(=O)OCCc3ccc(O)c(c3)Oc3ccc(cc3)CCOC(=O)C[C@H]21 | inactive | inactive
Cc1cccc(-c2nnc(C)n2CCCn2ccnc2)c1[N+](=O)[O-] | inactive | inactive
Cc1cc(NS(=O)(=O)c2ccc(C(=O)NCc3ccc(Cl)c(Cl)c3)cc2)no1 | inactive | inactive
Oc1ccc(CCc2ccccc2)c2cccnc12 | inactive | inactive
CCCn1c(C)nc2c(NCCCCN3CCCC3)nc(C)nc21 | inactive | inactive
COc1ccc(C2=Nn3c(nnc3-c3ccccc3F)SC2)cc1OC | inactive | inactive
COc1ccc(C(=O)N(Cc2ccccc2)Cc2cccs2)c(O)c1 | inactive | inactive
N#Cc1cccc(-c2noc(-c3ccccc3F)n2)c1 | inactive | inactive
COc1cc(NS(=O)(=O)c2ccc(C)cc2)cc(C(=O)Nc2nc(-c3ccccc3)cs2)c1 | inactive | inactive
O=C(OCC#CCSc1nnc(-c2cccc3ccccc23)o1)c1sc(Cl)c(Cl)c1Cl | inactive | inactive
CC1CCC(C(=O)Nc2ccc([S+](=O)([O-])Nc3nccs3)cc2)CC1 (stereo not drawn) | inactive | inactive
CC(C)c1cc(C(C)C)c(S(=O)(=O)Nc2cccc3cccnc23)c(C(C)C)c1 | inactive | inactive
O=C1OC(c2ccccc2)(c2ccccc2)N2CCN(C(=O)NCc3ccc(F)cc3)CC12 (stereo not drawn) | inactive | inactive
COc1ccc2nc(-c3ccc(OC)c(OC)c3)sc2c1 | inactive | inactive
